# Source: PubChem BioAssay (Small Molecule Screening Facility, UW Madison)
# RMI-FANCM inh – inhibitors of human RMI core complex binding to FANCM MM2; AID 1159607; 70,000 compounds, 0.58% hits; FP signal (polarization) at 33 µM; Fluorescence polarization, RMI core complex with F-MM2 peptide; stronger effect = lower value; in the data active = FP signal below about 40
# Starred values were filed as active, the others as inactive; ! = not active in a repeat. The entries come from a sample that favours hits as a whole.
SMILES,RMI-FANCM inh
O=C(O)CCN1C(=O)/C(=C\c2cccnc2)SC1=S,62
COC(OC)c1ccc2c(N)c(C(=O)Nc3ccc(C(F)(F)F)cc3)sc2n1,39*
OC(c1nc2ccccc2[nH]1)C(O)c1nc2ccccc2[nH]1 (centres undefined),54
CC(=O)N1CCN(S(=O)(=O)c2cccc(C(=O)NCc3ccccn3)c2)CC1,61
Cc1onc(-c2ccccc2)c1C(=O)NNc1ncc(C(F)(F)F)cc1Cl,52
O=C(NCCCn1nc(-c2cccs2)ccc1=O)c1ccc(F)c(F)c1,65
Cc1nc2ccc(NC(=O)Nc3ccc4c(c3)OCO4)cc2c(=O)n1-c1ccc(Cl)cc1,28*
O=c1c2scc(-c3cccc(Cl)c3)c2ncn1Cc1cc(=O)n2ccccc2n1,16*
O=C(CSc1nnc(-c2cccs2)o1)NC(=O)Nc1ccccc1,59
Cc1cccc(Nc2ccccc2C(=O)O)c1C,25*!
C(=NCc1ccccc1)c1ccc2c(c1)OCO2,53
Cc1cc(-c2nc3cccnc3s2)ccc1NC(=O)c1ccc2ccccc2n1,1*
CCOc1ccc(Nc2nn3c(=O)c4cc(OC)c(OC)cc4nc3s2)cc1,66
CCOC(=O)N1CCc2c(sc(NC(=O)c3ccc(Br)s3)c2-c2nc3ccccc3s2)C1,6*
COc1ccc(CC(=O)NCC(c2ccc(N(C)C)cc2)N(C)C)cc1OC (centres undefined),57
O=C(Nc1ccc(S(=O)(=O)Nc2ncccn2)cc1)c1cnc2n(c1=O)CCS2,20*
Cc1ccc(NC(=O)c2oc3ccccc3c2NC(=O)CCCc2ccccc2)cc1C,82
c1csc(-c2ccn[nH]2)c1,55
O=C(CN1C(=O)/C(=C\c2cccs2)SC1=S)Nc1cccc(Br)c1,59
Cc1cccc(N2C(=O)/C(=C/C=C/c3ccco3)SC2=S)c1C,9*
CC(C)N1CCc2c(sc(NC(=O)c3c(F)cccc3F)c2-c2nc3ccccc3s2)C1,-10*
O=C(Nc1ccccc1)c1csc(-c2ccccc2)n1,66
COC(=O)c1ccc(N2C(=O)CC(Sc3ncccc3C(=O)O)C2=O)cc1 (centres undefined),57
COC(=O)/C(C#N)=C(\C#N)c1ccc(Br)o1,26*
Cc1nnc(SCC(=O)NC(C)(C)C)c2c1cnn2-c1ccccc1,60
SMILES,RMI-FANCM inh
COc1cc(C(=O)Nc2nnc(-c3ccc4c(c3)OCO4)o2)cc(OC)c1OC,33*
Oc1cc(O)c2c(c1)O[C@H](c1cc(O)c(O)c(O)c1)[C@H](O)[C@H]2c1c(O)cc(O)c2c1O[C@H](c1cc(O)c(O)c(O)c1)[C@H](O)[C@H]2c1c(O)cc(O)c2c1O[C@H](c1cc(O)c(O)c(O)c1)[C@H](O)C2,-7*
COc1ccc(-c2nc(NC(=O)CS(=O)(=O)c3ccccc3)sc2C)cc1,51
Cc1cc(S(=O)(=O)Nc2ccc3c(c2)N(CCC(C)C)C(=O)C(C)(C)CO3)ccc1F,67
Cc1ccc(NC(=S)NC(C)(C)C)c([N+](=O)[O-])c1,50
O=c1cc(CO)oc(CO)c1O,53
CC(=O)Oc1ccccc1C(=O)O,50
O=C(O)c1cc(O)ccc1O,62
O=C(NCCCn1ccnc1)C(=O)c1cn(CC(=O)N2CCOCC2)c2ccccc12,58
COc1ccc(F)cc1S(=O)(=O)N1CCN(c2ccc(-c3ccc(F)cc3)nn2)CC1,81
Cc1ccc(C(=O)NN2C(=O)/C(=C/c3ccc(N(C)C)cc3)SC2=S)cc1,104
CC(=O)N1CCc2ccc(NC(=O)Cc3cccc(C)c3)cc2C1,77
COc1cccc(N2CCc3c(C)c(C#N)c4nc5ccccc5n4c32)c1,14*
COc1cccc2sc(Nc3nc(C(C)(C)C)cs3)nc12,61
CCOC(=O)CNC(c1ccccc1)c1cc(Br)ccc1NC(=O)c1ccccc1 (centres undefined),62
CCn1c(SCC(=O)Nc2ccccc2C(F)(F)F)nnc1-c1cccn(C)c1=O,65
Cc1ccc(S(=O)(=O)N(C)C)cc1,56
CCOC(=O)C1=C(N)C(=O)N(c2ccccc2)C1,57
O=[N+]([O-])c1ccc(SC2=NCCN2)c(Cl)c1,53
CN(C)CC#Cc1cccc(/C=N\O)c1,52
N=C(N)Sc1cn(Cc2cccc(F)c2)c2ccccc12,82
COc1cc(C(=O)Oc2c(Cl)cc(Cl)cc2C=Nc2cc(C)c(C)cc2C)cc(OC)c1OC,97
O=c1[nH]c(CSc2nc3ccccc3o2)nc2ccccc12,55
N#CCCN1CCN(C2=NC(=O)/C(=C\c3ccc(-c4cccc(C(F)(F)F)c4)o3)S2)CC1,85
Cc1ccc(N2CCN(S(=O)(=O)c3cc(Cl)ccc3Cl)CC2)c(C)c1,64
SMILES,RMI-FANCM inh
CCOC(=O)N1CCN(C(=O)CSc2nc(=O)n3ccc(C)cc3n2)CC1,29*
O=C(NCCN1CCOCC1)C(=O)Nc1cccc(N2CCCCC2=O)c1,52
O=C(Nc1nnc(-c2ccc3c(c2)CCCC3)o1)C1CCCN1S(=O)(=O)c1ccc(Cl)s1 (centres undefined),54
CCOc1ccccc1C(=O)Nc1ccc(-c2nc3cccnc3s2)cc1,94
c1csc(-c2ccnc(SCc3ccc4nonc4c3)n2)c1,68
Nc1ccc(O)c(C(=O)O)c1,55
COc1cccc(C(=O)Nc2nc3c(OC)ccc(OC)c3s2)c1OC,54
COc1ccc2c(C)cc(SCC(=O)c3ccc(OC)c(OC)c3)nc2c1,125
CCOc1ccc(-c2noc(CSc3nc4ccsc4c(=O)n3-c3cccc(OC)c3)n2)cc1,104
Cn1c2c(c(=O)n(C)c1=O)C(c1cccc(F)c1)C1=C(CC(C)(C)CC1=O)N2 (centres undefined),-8*
Cc1ccccc1OCC(O)CNc1ccccn1 (centres undefined),77
CCOC(=O)c1c(NC(=O)c2ccc(S(=O)(=O)N(CC)CC)cc2)sc2c1CCCC2,59
O=C(Nc1nc2c(s1)CCc1ccccc1-2)C1CC1,56
O=c1oc2ccccc2nc1C=C(O)c1ccc([N+](=O)[O-])cc1,53
CCOC(=O)[C@H](CCc1ccccc1)N[C@H]1CCc2ccccc2N(CC(=O)O)C1=O,57
COc1ccc(CC(=O)Nc2sc3c(c2-c2nc4ccccc4s2)CCN(C(C)C)C3)cc1,55
Cc1ccc2sc(N(Cc3cccnc3)C(=O)CSc3ccccc3)nc2c1C,54
Cc1cc(OCC(=O)NCCOc2ccc3nnc(-c4ccccc4)n3n2)ccc1Cl,69
O=[N+]([O-])CC(Nc1ccccc1)c1ccccc1 (centres undefined),57
NC(=O)C[n+]1ccc2ccccc2c1,12*
COC(=O)c1ccc2nsnc2c1,61
O=C(Nc1nc2c(s1)Cc1ccccc1-2)c1ccc2ncsc2c1,74
CCOC(=O)c1c(NC(=O)c2ccnn2CC)sc(C)c1C,68
CCNc1nc(SCC(=O)NC(=O)Nc2ccccc2)nc2sc3c(c12)CCN(C)C3,33*!
CC1=NN(c2ccccc2)C(=O)/C1=C\N1CCC(C)CC1,61
SMILES,RMI-FANCM inh
O=C(Cc1ccccc1)NN1C(=O)/C(=C/c2cccc([N+](=O)[O-])c2)SC1=S,59
Cc1ccc2nc(N(CCCN(C)C)C(=O)c3ccc(Oc4ccccc4)cc3)sc2c1,82
CCOC(=O)c1c(C(C)(C)C)oc2ccc(OCc3cccc([N+](=O)[O-])c3)cc12,55
Cc1ccc(NC(=O)CC(C)n2nc(C)nc2C)cc1 (centres undefined),63
Oc1c(Cl)cc(Cl)cc1/C=N\NC(=S)NC1CC2CCC1C2 (centres undefined),11*
CCC(=O)c1ccc(OCC(O)CNC2CCCCCC2)cc1 (centres undefined),63
CCOc1ccc(N=C2NC(=O)S/C2=C\C=C\c2ccccc2)cc1,66
O=C(CCc1ccc(O)cc1)N/N=C\C=C\c1ccccc1,58
COc1cn(CC(=O)Nc2cccc3ccccc23)c(CN2CCN(c3ccc(F)cc3)CC2)cc1=O,35*
CCOC(=O)c1cc(C#N)c(Sc2ccccc2)nc1C(F)(F)F,53
